# Source: PubChem BioAssay AID651681 (Broad Institute, 2012)
# Activity calls are given as the source filed them.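 Rule for the calls: active = compound with fitted CDK2 half-maximal potency at or below twice its top tested dose; inconclusive = flat curve near 30 to 70% inhibition, or poor fit; inactive = the rest.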
# Target: Cyclin-dependent kinase 2 (Homo sapiens) + Cyclin-A2 (Homo sapiens) (UniProt P20248+P24941)
# Assay: CDK2/cyclin A inhibitors, off-target check, dose response, selectivity assay for Dyrk1A inhibitor project, biochemical, dry powder, set 3 (AID 651681)
# Conditions: CDK2/cyclin A ADP-Glo luminescence, histone H1 peptide; series mostly up to 10 µM
# Chain of Cyclin-dependent kinase 2 (Homo sapiens) + Cyclin-A2 (Homo sapiens) (P20248 whole entry, looked up, one chain of several): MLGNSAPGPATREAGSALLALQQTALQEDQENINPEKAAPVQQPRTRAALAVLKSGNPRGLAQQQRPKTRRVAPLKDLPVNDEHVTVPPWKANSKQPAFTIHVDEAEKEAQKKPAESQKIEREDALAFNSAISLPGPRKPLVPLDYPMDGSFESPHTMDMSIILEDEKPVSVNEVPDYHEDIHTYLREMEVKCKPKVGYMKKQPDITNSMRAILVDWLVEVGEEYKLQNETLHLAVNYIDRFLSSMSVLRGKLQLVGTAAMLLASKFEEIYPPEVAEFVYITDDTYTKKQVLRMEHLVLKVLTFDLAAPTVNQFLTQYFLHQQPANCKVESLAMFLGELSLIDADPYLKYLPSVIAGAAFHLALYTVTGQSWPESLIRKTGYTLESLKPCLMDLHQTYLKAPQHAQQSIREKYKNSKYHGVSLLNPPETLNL
compound,measurement,value
COc1ccc2c(c1)[nH]c1c(C)nccc12,outcome,inactive
